Results taken from the supplement of paper PMC10646978.
± gives the standard deviation.

Experiments:
Conditions in all cases: modulator concentration 10 µM
[1] = system: RAW-Dual (murine macrophage reporter line); assay: NF-kB reporter (SEAP) activity fold change vs agonist alone; higher = enhanced NF-kB activity
Procedure, shortened: (§1)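 In 384-well plates holding 50 000 RAW-Dual murine macrophage reporter cells per well, compound at 10 μM final was pre-incubated for 1 hour at 37 °C, after which a PRR agonist was added overnight. Supernatant SEAP read with QUANTI-Blue at 620 nm absorbance reported NF-κB, and Lucia luciferase read with QUANTI-Luc luminescence reported IRF. Fold change values come from dividing each reporter signal by the mean of agonist-only control wells on the same plate, averaged over replicate plates with propagated errors.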

[2] = system: RAW-Dual (murine macrophage reporter line); assay: IRF reporter (Lucia luciferase) activity fold change vs agonist alone; higher = enhanced IRF activity
Procedure, shortened: as §1

[3] = system: RAW-Dual (murine macrophage reporter line); assay: viability score (confluency relative to resting cells, overnight) (fraction); higher = more viable, active = viable (0.7 or more)
Procedure, shortened: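 RAW-Dual macrophages in 384-well plates were exposed overnight to compound at 10 μM final. Confluency was imaged with IncuCyte, and two confluency masks were generated with IncuCyte software over all imaged wells. The viability score is confluency expressed relative to resting cells. Compounds were called viable if both masks exceeded 70% of resting cells.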

[4] = agonist: CpG ODN 1826 0.5 ug/mL

## COc1ccc(N(CC(=O)N(C)Cc2ccccc2)S(C)(=O)=O)cc1OC
[1]; [4]
  NF-kB reporter: 1.08 ± 0.086
[1]; agonist: LPS 0.1 ug/mL
  NF-kB reporter: 1.02 ± 0.083
[1]; agonist: MPLA […]
  NF-kB reporter: 1.05 ± 0.08
[2]; agonist: 3'3'-cGAMP 10 ug/mL
  IRF reporter: 1.03 ± 0.026
[2]; agonist: LPS 0.1 ug/mL
  IRF reporter: 1.45 ± 0.21
[2]; agonist: MPLA […]
  IRF reporter: 1.1 ± 0.18
[3]
  viability score: 1.01 (active)

## CC(C)c1cc(-c2n[nH]c(=O)n2-c2ccc3c(ccn3C)c2)c(O)cc1O
[1]; [4]
  NF-kB reporter: 0.0963 ± 0.0078
[1]; agonist: LPS 0.1 ug/mL
  NF-kB reporter: 0.155 ± 0.012
[1]; agonist: MPLA […]
  NF-kB reporter: 0.681 ± 0.062
[2]; agonist: 3'3'-cGAMP 10 ug/mL
  IRF reporter: 1.08 ± 0.059
[2]; agonist: LPS 0.1 ug/mL
  IRF reporter: 1.22 ± 0.09
[2]; agonist: MPLA […]
  IRF reporter: 1.41 ± 0.12
[3]
  viability score: 0.542 (inactive)

## Cc1cc(C)n(N=Cc2c[nH]c3ccccc23)c(=O)c1C#N
[1]; [4]
  NF-kB reporter: 1.08 ± 0.18
[1]; agonist: LPS 0.1 ug/mL
  NF-kB reporter: 0.963 ± 0.099
[1]; agonist: MPLA […]
  NF-kB reporter: 1.02 ± 0.096
[2]; agonist: 3'3'-cGAMP 10 ug/mL
  IRF reporter: 1.03 ± 0.032
[2]; agonist: LPS 0.1 ug/mL
  IRF reporter: 1.4 ± 0.24
[2]; agonist: MPLA […]
  IRF reporter: 1.6 ± 0.23
[3]
  viability score: 1.03 (active)

## Cc1ccc(OCCOc2ncnc3ccccc23)c(Cl)c1
[1]; [4]
  NF-kB reporter: 1.02 ± 0.11
[1]; agonist: LPS 0.1 ug/mL
  NF-kB reporter: 1.02 ± 0.078
[1]; agonist: MPLA […]
  NF-kB reporter: 1.23 ± 0.049
[2]; agonist: 3'3'-cGAMP 10 ug/mL
  IRF reporter: 0.916 ± 0.094
[2]; agonist: LPS 0.1 ug/mL
  IRF reporter: 1 ± 0.12
[2]; agonist: MPLA […]
  IRF reporter: 0.875 ± 0.18
[3]
  viability score: 1 (active)

## COc1ccc(Cn2c(SC)nc3c(c2=O)C2(CCCCC2)Cc2ccccc2-3)cc1
[1]; [4]
  NF-kB reporter: 1.43 ± 0.45
[1]; agonist: LPS 0.1 ug/mL
  NF-kB reporter: 0.856 ± 0.076
[1]; agonist: MPLA […]
  NF-kB reporter: 1.15 ± 0.2
[2]; agonist: 3'3'-cGAMP 10 ug/mL
  IRF reporter: 0.791 ± 0.099
[2]; agonist: LPS 0.1 ug/mL
  IRF reporter: 0.995 ± 0.076
[2]; agonist: MPLA […]
  IRF reporter: 1.33 ± 0.25
[3]
  viability score: 0.989 (active)

## O=C1CCC(=O)N1CC(O)Cn1c2ccc(Cl)cc2c2cc(Cl)ccc21 (stereo unspecified)
[1]; [4]
  NF-kB reporter: 0.671 ± 0.035
[1]; agonist: LPS 0.1 ug/mL
  NF-kB reporter: 0.816 ± 0.065
[1]; agonist: MPLA […]
  NF-kB reporter: 0.896 ± 0.05
[2]; agonist: 3'3'-cGAMP 10 ug/mL
  IRF reporter: 0.839 ± 0.04
[2]; agonist: LPS 0.1 ug/mL
  IRF reporter: 1.24 ± 0.25
[2]; agonist: MPLA […]
  IRF reporter: 1.19 ± 0.39
[3]
  viability score: 0.922 (active)

## CCOC(=O)N(CC(=O)OC)CP(=O)(O)C(Cc1ccccc1)C(=O)O (stereo unspecified)
[1]; [4]
  NF-kB reporter: 0.988 ± 0.058
[1]; agonist: LPS 0.1 ug/mL
  NF-kB reporter: 1.02 ± 0.07
[1]; agonist: MPLA […]
  NF-kB reporter: 0.969 ± 0.069
[2]; agonist: 3'3'-cGAMP 10 ug/mL
  IRF reporter: 1.03 ± 0.045
[2]; agonist: LPS 0.1 ug/mL
  IRF reporter: 1.41 ± 0.21
[2]; agonist: MPLA […]
  IRF reporter: 1.07 ± 0.095
[3]
  viability score: 1 (active)

## CNC(=O)c1cc(Oc2ccc(NC(=O)Nc3ccc(Cl)c(C(F)(F)F)c3)c(F)c2)ccn1.O
[1]; [4]
  NF-kB reporter: 0.151 ± 0.012
[1]; agonist: LPS 0.1 ug/mL
  NF-kB reporter: 0.0887 ± 0.0079
[1]; agonist: MPLA […]
  NF-kB reporter: 0.42 ± 0.035
[2]; agonist: 3'3'-cGAMP 10 ug/mL
  IRF reporter: 0.0171 ± 0.0034
[2]; agonist: LPS 0.1 ug/mL
  IRF reporter: 0.0276 ± 0.0016
[2]; agonist: MPLA […]
  IRF reporter: 0.0325 ± 0.0049
[3]
  viability score: 0.448 (inactive)

## COc1ccc(N(CC(=O)Nc2ccccc2C(F)(F)F)S(C)(=O)=O)cc1
[1]; [4]
  NF-kB reporter: 0.711 ± 0.14
[1]; agonist: LPS 0.1 ug/mL
  NF-kB reporter: 0.672 ± 0.27
[1]; agonist: MPLA […]
  NF-kB reporter: 0.795 ± 0.17
[2]; agonist: 3'3'-cGAMP 10 ug/mL
  IRF reporter: 0.723 ± 0.074
[2]; agonist: LPS 0.1 ug/mL
  IRF reporter: 1.03 ± 0.14
[2]; agonist: MPLA […]
  IRF reporter: 0.962 ± 0.13
[3]
  viability score: 0.992 (active)

## c1ccc(C2=Nc3ccccc3N=C(c3ccccc3)c3ccccc32)cc1
[1]; [4]
  NF-kB reporter: 0.676 ± 0.039
[1]; agonist: LPS 0.1 ug/mL
  NF-kB reporter: 1.18 ± 0.13
[1]; agonist: MPLA […]
  NF-kB reporter: 1.08 ± 0.066
[2]; agonist: 3'3'-cGAMP 10 ug/mL
  IRF reporter: 0.914 ± 0.036
[2]; agonist: LPS 0.1 ug/mL
  IRF reporter: 1.2 ± 0.1
[2]; agonist: MPLA […]
  IRF reporter: 1.01 ± 0.096
[3]
  viability score: 0.979 (active)

## COc1ccc(-n2nc(C(N)=O)c3c2C(=O)N(c2ccc(N4CCCCC4=O)cc2)CC3)cc1
[1]; [4]
  NF-kB reporter: 0.793 ± 0.076
[1]; agonist: LPS 0.1 ug/mL
  NF-kB reporter: 0.859 ± 0.052
[1]; agonist: MPLA […]
  NF-kB reporter: 1.12 ± 0.12
[2]; agonist: 3'3'-cGAMP 10 ug/mL
  IRF reporter: 0.994 ± 0.046
[2]; agonist: LPS 0.1 ug/mL
  IRF reporter: 1.19 ± 0.073
[2]; agonist: MPLA […]
  IRF reporter: 1.33 ± 0.11
[3]
  viability score: 1.01 (active)

## CCN(CC)CCOC(=O)C(c1ccccc1)c1ccccc1.Cl
[1]; [4]
  NF-kB reporter: 0.913 ± 0.08
[1]; agonist: LPS 0.1 ug/mL
  NF-kB reporter: 0.887 ± 0.067
[1]; agonist: MPLA […]
  NF-kB reporter: 0.965 ± 0.084
[2]; agonist: 3'3'-cGAMP 10 ug/mL
  IRF reporter: 1.58 ± 0.074
[2]; agonist: LPS 0.1 ug/mL
  IRF reporter: 1.29 ± 0.12
[2]; agonist: MPLA […]
  IRF reporter: 1.49 ± 0.12
[3]
  viability score: 0.941 (active)

## COC(CNC(=O)c1cccc(Cl)c1)c1ccccc1C (stereo unspecified)
[1]; [4]
  NF-kB reporter: 0.774 ± 0.038
[1]; agonist: LPS 0.1 ug/mL
  NF-kB reporter: 0.876 ± 0.092
[1]; agonist: MPLA […]
  NF-kB reporter: 0.958 ± 0.075
[2]; agonist: 3'3'-cGAMP 10 ug/mL
  IRF reporter: 0.965 ± 0.059
[2]; agonist: LPS 0.1 ug/mL
  IRF reporter: 1.22 ± 0.23
[2]; agonist: MPLA […]
  IRF reporter: 1.37 ± 0.34
[3]
  viability score: 0.999 (active)
